PubChem BioAssay (NCATS)
Records with an inconclusive call do not appear. Active and inactive are the calls of the source. The call rests on the fitted dose curve; in most records, active means well fitted inhibition curve with a large enough effect; inconclusive means small, poorly fitted or top-dose-only effect; inactive means flat fitted curve, though single readings scatter.

Legend:
Assay in all cases: qHTS profiling for inhibitors of Plasmodium falciparum proliferation (AID 504749); further: nearly all actives have a fitted effect of over 60% in size
Conditions in all cases: P. falciparum in erythrocytes, SYBR Green DNA, 72 h; series mostly up to 28.7 µM
CP335 = system: CP335
Procedure, shortened: (§1)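 P. falciparum-infected erythrocytes (0.3% parasitemia, 2.5% hematocrit final) were exposed to compounds for 72 h at 37 C in 5% CO2, then lysed with SYBR Green buffer overnight at room temperature; parasite DNA fluorescence was normalized to artemisinin and DMSO controls.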

DFO2036 = system: DFO2036
Procedure, shortened: as §1

DIV14 = system: DIV14
Procedure, shortened: as §1

DIV17 = system: DIV17
Procedure, shortened: as §1

DIV30 = system: DIV30
Procedure, shortened: as §1

Dd2 = system: Dd2
Procedure, shortened: as §1

ECU = system: ECU
Procedure, shortened: as §1

FAB9 = system: FAB9
Procedure, shortened: as §1

GB4 = system: GB4
Procedure, shortened: as §1

HB3 = system: HB3
Procedure, shortened: as §1

ICS = system: ICS
Procedure, shortened: as §1

JCK = system: JCK
Procedure, shortened: as §1

N140 = system: N140
Procedure, shortened: as §1

P93_24 = system: P93_24
Procedure, shortened: as §1

P94_40 = system: P94_40
Procedure, shortened: as §1

PAD = system: PAD
Procedure, shortened: as §1

PC15 = system: PC15
Procedure, shortened: as §1

PC26 = system: PC26
Procedure, shortened: as §1

PC49 = system: PC49
Procedure, shortened: as §1

SC27B = system: SC27B
Procedure, shortened: as §1

Measured: Potency
Potency means the concentration at half of the fitted maximal effect.

Cc1cc(O)cc2c1O[C@](C)(CCC[C@H](C)CCC[C@H](C)CCCC(C)C)CC2
active: ICS 8.91 µM
inactive: all other assays above

CCOC(=O)[C@H](CCc1ccccc1)N[C@@H](C)C(=O)N1C(=O)N(C)C[C@H]1C(=O)O
inactive: all assays above

CCC(=O)Nc1ccc(O)cc1
inactive: all assays above

COc1cc(C(=O)N2CCOCC2)cc(OC)c1OC
inactive: all assays above

NC(=O)NC(=O)Cc1ccccc1
inactive: all assays above

CCCCOc1cc(C(=O)OCCN(CC)CC)ccc1N
inactive: all assays above

CC(C)(C)NCC(O)COc1ccc(NC(=O)NC2CCCCC2)cc1 (configuration not stated)
inactive: all assays above

CC(=O)CCC(=O)O
inactive: all assays above

[O-][n+]1cccc(CO)c1
inactive: all assays above

CCCCCCCCCCCCCCCC(=O)NCCO
inactive: all assays above

NCCNCCNCCNCCN
inactive: all assays above

CC(=O)Nc1ccc(/C=N/NC(N)=S)cc1
inactive: all assays above

O=c1cc[nH]c(=S)[nH]1
inactive: all assays above

CC1=C(/C=C/C(C)=C/C=C/C(C)=C/C(=O)O)C(C)(C)CCC1
inactive: all assays above

Cc1cccc(Nc2cc(Cl)nc(SCC(=O)O)n2)c1C
inactive: all assays above

CC(=O)Oc1ccc(C2(c3ccc(OC(C)=O)cc3)C(=O)Nc3ccccc32)cc1
inactive: all assays above

CCCCN(CCCC)CCCOC(=O)c1ccc(N)cc1
inactive: all assays above

COc1ccc(S(=O)(=O)Nc2nnc(CC(C)C)s2)cc1
inactive: all assays above

CCOc1ccc2ccccc2c1C(=O)N[C@@H]1C(=O)N2[C@@H]1SC(C)(C)[C@@H]2C(=O)O
inactive: all assays above

Cc1cccc(C)c1NC(=O)CN(CC(=O)O)CC(=O)O
inactive: all assays above

O=C(O)c1ccccc1O
inactive: all assays above

O=C(O)CC(O)C(=O)O (configuration not stated)
inactive: all assays above

C#CCN(C)Cc1ccccc1
inactive: all assays above

COc1cc2[nH]c(=O)[nH]c(=O)c2cc1OC
inactive: all assays above

Cn1c(=O)c2c(ncn2CC2OCCO2)n(C)c1=O
inactive: all assays above

O=C1NC(=O)[C@@]2(CCOc3ccc(F)cc32)N1
inactive: all assays above

Nc1ccc(S(=O)(=O)Nc2ccccc2)cc1
inactive: all assays above

CC(=O)NC(Cc1ccccc1)C(=O)O (configuration not stated)
inactive: all assays above

NC(=O)NNc1ccccc1
inactive: all assays above

C[C@H](N)[C@H](O)c1cccc(O)c1
inactive: all assays above

Cc1ncc(COP(=O)(O)O)c(C=O)c1O
inactive: all assays above

O=c1[nH]c(=O)c2[nH]c(=O)[nH]c2[nH]1
inactive: all assays above

O=C(O)[C@@H]1CSCN1
inactive: all assays above

N[C@@H](CSCCCO)C(=O)O
inactive: all assays above

CCN(CC)CCSC(=O)C(c1ccccc1)c1ccccc1
inactive: all assays above

CCN(CC)CCNC(=O)c1cc(Cl)c(N)cc1OC
inactive: all assays above

CC(C)(C)C(=O)NCCCC(=O)O
inactive: all assays above

C=Cc1c(C)c2cc3[nH]c(cc4nc(cc5nc(cc1[nH]2)C(C)=C5CCC(=O)O)C(CCC(=O)O)=C4C)c(C)c3C=C
inactive: all assays above

COc1ccc(Cl)cc1C(=O)NCCc1ccc(S(=O)(=O)NC(=O)NC2CCCCC2)cc1
not listed: ECU
inactive: all other assays above

CC[C@@]1(c2ccccc2)NC(=O)N(C)C1=O
inactive: all assays above

O=c1cc(CO)occ1O
inactive: all assays above

Cc1c(Cl)cccc1Nc1ccccc1C(=O)O
not listed: HB3 | ICS
inactive: all other assays above

CN(C)CCCN1c2ccccc2Sc2ccc(Cl)cc21
active: CP335 13.5 µM | DIV14 3.01 µM | DIV17 4.78 µM | DIV30 9.53 µM | GB4 8.49 µM | ICS 4.47 µM | PAD 10 µM | PC15 10 µM | PC26 6.75 µM | PC49 7.08 µM
inactive: DFO2036 | FAB9 | HB3

COC(=O)C1=C(C)NC(C)=C(C(=O)OC)C1c1ccccc1[N+](=O)[O-]
not listed: DIV17 | ICS
inactive: all other assays above

Nc1ncnc2c1ncn2[C@@H]1O[C@H](CO)[C@@H](O)[C@H]1O
not listed: P93_24
inactive: all other assays above

O=S(=O)(O)c1cc(I)c(O)c2ncccc12
not listed: ICS
inactive: all other assays above

COc1ccccc1O
inactive: all assays above

O=C(O)CN1C(=O)c2cccc3cccc(c23)C1=O
not listed: GB4 | P93_24 | P94_40
inactive: all other assays above

C[C@H]1O[C@@H](n2cc(F)c(=O)[nH]c2=O)[C@H](O)[C@@H]1O
not listed: ICS
inactive: all other assays above

CCN(CC)CCNC(=O)c1c(C)[nH]c(/C=C2\C(=O)Nc3ccc(F)cc32)c1C
active: CP335 12 µM | DFO2036 8.91 µM | DIV14 4.78 µM | DIV17 5.36 µM | DIV30 13.5 µM | Dd2 11.2 µM | ECU 7.94 µM | GB4 7.57 µM | HB3 8.91 µM | ICS 3.98 µM | N140 8.91 µM | P93_24 6.31 µM | P94_40 7.94 µM | PAD 5.01 µM | PC15 8.91 µM | PC26 5.36 µM | SC27B 12.6 µM

CCCCC(CC)COC(=O)c1ccccc1O (configuration not stated)
inactive: all assays above

CNC(=O)Oc1ccc2c(c1)[C@]1(C)CCN(C)[C@@H]1N2C
active: CP335 7.57 µM | DFO2036 2.24 µM | DIV17 4.26 µM | ECU 1.78 µM | FAB9 2 µM | GB4 4.78 µM | HB3 2 µM | JCK 2.82 µM | N140 1.78 µM | P93_24 1.58 µM | P94_40 1.58 µM | PAD 1.41 µM | PC15 1.78 µM | PC49 2 µM

Nc1ccc(S(=O)(=O)Nc2nccs2)cc1
inactive: all assays above

CC(CN1c2ccccc2Sc2ccccc21)N(C)C (configuration not stated)
active: N140 4.47 µM
not listed: Dd2 | GB4 | P93_24 | SC27B
inactive: all other assays above

COc1cc(C)c(Cc2cnc(N)nc2N)cc1OC
active: ECU 5.01 µM | FAB9 5.62 µM | GB4 3.79 µM
not listed: HB3
inactive: all other assays above

O=C1O[C@H]([C@@H](O)CO)C(O)=C1O
not listed: ECU
inactive: all other assays above

CC1(C)[C@@H]2CC[C@@]1(C)C(=O)C2
inactive: all assays above
